# IL-1B inflam inh – inhibitors of inflammasome signaling (IL-1 beta secretion). 360,000 tested, 4.7% active. THP-1 LPS/ATP IL-1B secretion, AlphaLISA, 16 h; hits give low values. activity change, % at 57.5 µM; in the data active = activity change below about -50%; inconclusive = mostly about -30% to -49%
#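 Secreted IL-1B measured by AlphaLISA bead assay after 16 h compound exposure of THP-1 cells; compounds (final up to 57.5 uM) added 1 h before LPS (250 ng/mL) and ATP (1.25 mM) stimulation; lower signal means less secretion.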
# TDP1 cell noCPT – qHTS for Inhibitors of human tyrosyl-DNA phosphodiesterase 1 (TDP1): qHTS in cells in absence of CPT; DT40 Tdp1-/- hTDP1 cells, no CPT, ATP luminescence, 48 h; Potency, µM (series often up to 46.2 µM), for inactives: top-dose activity change, negative = growth inhibition, hits mostly inhibitors; 420,000 tested, 15% active; AID 686978, 2013; also: potency is read from the fitted curve at half-maximal effect; nearly all actives have a fitted effect of over 55% in size
#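 Camptothecin absent (DMSO only). Human TDP1-complemented DT40 knockout cells, 400 cells/well, 37 °C for minimum 48 hr; ATP measured via CellTiter-Glo, 30 min dark incubation, luminescence.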
# DT40 TDP1 CPT – growth inhibition of DT40 Tdp1-/-;hTDP1 cells with camptothecin (screen for TDP1 inhibitors). Potency, µM (series often up to 46.2 µM), without a hit: at the top dose activity change, negative = growth inhibition, hits mostly inhibitors. 420,000 tested, 12% active. AID 686979. chicken DT40 Tdp1-/-;hTDP1 cells + 20 nM CPT, ATP luminescence, 48 h; also: potency is read from the fitted curve at half-maximal effect; nearly all actives have a fitted effect of over 55% in size
#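 Chicken DT40 Tdp1-/- cells complemented with human TDP1, 400 cells/well, exposed to compounds plus 20 nM camptothecin for at least 48 h at 37 C; viability read as ATP content by CellTiter-Glo luminescence.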
# 12-LOX inh – inhibitors of human 12S-lipoxygenase ALOX12; P18054; purified 12hLO, xylenol orange hydroperoxide absorbance; Potency, µM (highest dose often 108 µM), without a hit: at the highest dose activity change, negative = inhibition, usual class: inhibitors; 580,000 tested, 1.1% active; also: potency is read from the fitted curve at half-maximal effect
# Target sequence (P18054 whole entry, looked up): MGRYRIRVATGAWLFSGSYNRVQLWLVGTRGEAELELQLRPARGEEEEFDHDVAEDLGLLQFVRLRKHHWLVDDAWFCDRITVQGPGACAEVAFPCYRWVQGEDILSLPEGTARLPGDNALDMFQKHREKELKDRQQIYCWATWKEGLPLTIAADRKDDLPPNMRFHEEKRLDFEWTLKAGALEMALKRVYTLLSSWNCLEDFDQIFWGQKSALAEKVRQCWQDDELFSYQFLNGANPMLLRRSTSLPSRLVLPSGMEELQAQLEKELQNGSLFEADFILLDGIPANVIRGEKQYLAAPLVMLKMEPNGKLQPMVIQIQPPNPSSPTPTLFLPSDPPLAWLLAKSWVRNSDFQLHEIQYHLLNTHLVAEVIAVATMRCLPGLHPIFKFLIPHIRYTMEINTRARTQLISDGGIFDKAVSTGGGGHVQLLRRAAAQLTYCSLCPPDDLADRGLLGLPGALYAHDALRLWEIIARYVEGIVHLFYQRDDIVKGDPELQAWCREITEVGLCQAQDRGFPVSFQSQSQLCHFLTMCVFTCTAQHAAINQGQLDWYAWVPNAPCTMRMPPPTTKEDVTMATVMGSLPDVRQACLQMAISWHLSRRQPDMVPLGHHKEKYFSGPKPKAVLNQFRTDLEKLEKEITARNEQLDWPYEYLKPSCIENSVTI
#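 Hydroperoxide product was detected by ferrous iron/xylenol orange as the 573 to 405 nm absorbance ratio. Arachidonic acid at 40 uM (final) was turned over for 30 min at room temperature by 150 nM human 12hLO, pH 7.0 Hepes buffer, after 15 min compound preincubation.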
# HT1080-NT tox – kills 2HG-producing HT-1080-NT fibrosarcoma cells; HT-1080-NT fibrosarcoma viability, CellTiter-Glo ATP luminescence, 48 h; 360,000 tested, 1.6% active; Potency, µM (highest dose often 46.1 µM), for the others: at the top dose activity, negative = less viability, most hits filed as cytotoxic;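 also: NT is the 2HG producing partner of a matched IDH1 knockdown line; potency is read from the fitted curve at half-maximal effect; 0% = DMSO-treated cells and -100% = media-only wells without cells; nearly all actives have a fitted effect of over 55% in size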
#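 Viability of the 2HG-overproducing fibrosarcoma line after 48 hours of compound exposure at 37 degrees C was determined by luminescence with CellTiter-Glo, and concentration-effect curves were then fitted and categorized.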
# HT1080 IDH1KD tx – HT-1080 IDH1 knockdown cell toxicity (counter line). HT-1080 IDH1 knockdown viability, ATP luminescence, 48 h. Potency, µM (highest dose often 46.1 µM), without a hit: at the highest dose activity, negative = toxicity, hits mostly cytotoxic. 360,000 tested, 2% active. AID 686971;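 also: potency is read from the fitted curve at half-maximal effect; 0% = DMSO wells and -100% = cell-free medium wells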
#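 In this qHTS, HT-1080 cells depleted of IDH1 are exposed for 48 h at 37 °C to compound titrations. Toxicity is scored from CellTiter-Glo luminescence, with DMSO as full viability and medium alone as none.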
# * hit, by the source's call; ? = inconclusive; nt = no result shown; [ ] = another dose, or the depositor's remark. Many of the other results were omitted from the sample, so hits are more common in it than they were. Unless noted, calls follow the shape of the dose curve; as a rule, active = well fitted curve in the direction sought with a large enough effect; inconclusive = small, poorly fitted or top-dose-only effect, or another doubt; inactive = no such curve, though single readings can be large; an effect the other way counts as inactive or inconclusive. Unless noted, % is scaled to controls: 0 for no effect and ±100 for the full control effect.
SMILES,IL-1B inflam inh,TDP1 cell noCPT,DT40 TDP1 CPT,12-LOX inh,HT1080-NT tox,HT1080 IDH1KD tx
COc1cccc(NCc2cc(=O)n3[nH]c(-c4ccc(C)cc4)nc3n2)c1,nt,nt,nt,40µM*,nt,nt
COc1ccc(/C=C/C(=O)c2ccc[nH]2)cc1OC,-63*,?,-9%,?,-6%,1%
O=C(NCC1CN(C(=O)Cc2cccc(Cl)c2)CC12CN(c1ccccc1)C2)c1ccccc1 (configuration not stated),nt,nt,nt,-52%,nt,nt
COc1ccc(C(=O)Nc2ccc3oc(-c4ccccc4C)cc(=O)c3c2)cc1OC,nt,nt,nt,-4%,nt,nt
CCCCN(C)CCNC(=O)c1nn(-c2ccc(OC)c(Cl)c2)c(=O)c2c1c1ccccc1n2C,nt,18µM*,?,-19%,nt,nt
NC(=O)c1cc(S(=O)(=O)N2CCCC2)ccc1OCC(=O)Nc1ccc(Oc2ccccc2)cc1,nt,nt,nt,-3%,nt,nt
COc1ccc(C(=O)c2sc(NC(C)C)nc2N)cc1OC,-109*,23µM*,?,-13%,?,-4%[9.24 µM]
C=COCCNC(=S)Nc1ccccc1,12,-3%,19%,?,28%,12%
Cn1c(=O)c2c(nc(NCCO)n2Cc2c(Cl)cccc2Cl)n(C)c1=O,nt,nt,nt,1%,nt,nt
Cc1ccc(O)c(C(=O)c2cnc3c(c2)c(=O)n(C)c(=O)n3C)c1,26,?,?,-4%,16%,7%
CCOC(=O)C1CCN(C(=O)c2ccc(-n3ccc4ccccc43)s2)CC1,nt,21µM*,?,-16%,nt,nt
COc1ccc(OC)c(NC(=O)NCCN2CCN(c3ccccc3)CC2)c1,-25,14%,?,0%,-5%,-2%
C=CCOC(=O)C1=C(C)OC(N)=C(C#N)C1c1c(C)nn(-c2ccccc2)c1Cl (configuration not stated),-13,9.2µM*,?,?,1%,-2%
Cn1c(=O)[nH]c(=O)c2c1nc(CN1CCOCC1)n2Cc1ccc(Cl)c(Cl)c1,nt,nt,nt,-1%,nt,nt
COc1ccc(C2(C(=O)N3CCC(Cc4nc(-c5ccccc5)no4)CC3)CC2)cc1,nt,nt,nt,2%,nt,nt
O=C(CCC(=O)NNC(=O)COc1ccc(Br)cc1Br)NCc1ccccc1,-9,0%,14%,-8%,-18%,0%
Cc1ccc(CNC(=O)CCc2ccc3c(c2)CN(C(=O)NC(C)C)CCO3)o1,nt,nt,nt,30%,nt,nt
O=C(Nc1cccc2ncccc12)c1ccc(-c2ccc(Br)cc2)o1,59,23µM*,18µM*,?,?,?
CCOC(=O)CC1C(=O)NCCN1C(=O)Nc1ccccc1 (configuration not stated),19,-3%,3%,150%,6%,8%
COc1ccc(NC(=O)NCCN2CCN(c3cccc(Cl)c3)CC2)cc1,-15,?,-27%,8%,-15%,-14%
O=C(CCCCn1c(=O)c2ccccc2n(Cc2ccccc2F)c1=O)NCc1ccccc1Cl,nt,5.2µM*,8.2µM*,?,nt,nt
CCCN1CCN(c2ncnc3sc(C(=O)Nc4ccc(OC(F)(F)F)cc4)c(C)c23)CC1,nt,21µM*,?,?,nt,nt
Cc1nc(-c2coc3cc(O)c(C)cc3c2=O)cs1,36,?,-27%,466%,18µM*,23µM*
O=C(c1ccc(Cl)cc1)N1CCC2CC1c1cc(-c3ccccc3)ccc12 (configuration not stated),-18,-23%,16µM*,-14%,-3%,-1%
COCCSc1ccccc1C(=O)Nc1ccc(Cl)cc1,?,?,?,18µM*,-2%,-4%
SMILES,IL-1B inflam inh,TDP1 cell noCPT,DT40 TDP1 CPT,12-LOX inh,HT1080-NT tox,HT1080 IDH1KD tx
NC(=O)c1ccc(Nc2nc(C(N)COCc3ccccc3)cs2)cc1 (configuration not stated),-5,?,?,16%,-1%,2%
Cc1cccc(/C=C2/S/C(=N/N=C3\CC4CCC3(C)C4(C)C)NC2=O)c1 (configuration not stated),?,21µM*,?,0%,-3%,-2%[9.24 µM]
Cc1cc(NC(=O)c2cccc(S(=O)(=O)N3CCCCCC3)c2)n(-c2ccccn2)n1,-18,21µM*,?,-18%,3%,2%
COCCNC(=S)N/N=C(\C)c1ccc2cc(OC)ccc2c1,-88*,26µM*,13µM*,35µM*,-15%,-25%
CCc1ccc(C(=O)c2cn(CC(=O)Nc3ccc4c(c3)OCO4)c3ccc(CC)cc3c2=O)cc1,nt,?,-4%,0%,nt,nt
Cc1nnc(SCC(=O)NC2CCCc3c2cnn3-c2ccccc2F)o1 (configuration not stated),6,19%,-6%,-1%,-1%,1%
CN(C)c1ccc(/C=C/c2ccnc3ccc([N+](=O)[O-])cc23)cc1,nt,?,11µM*,nt,nt,nt
COc1cc2c(cc1C(=O)N1CC[C@@](O)(C3CCOCC3)[C@H](C)C1)CCC2,nt,nt,nt,27%,nt,nt
O=C(CSc1c2c(nc3cc(Cl)ccc13)CCCC2)N1CCN(c2ccccc2F)CC1,nt,6.5µM*,10µM*,-8%,nt,nt
CS(=O)(=O)N1CCCN(Cc2cn[nH]c2C(=O)O)CC1,nt,nt,nt,28%,nt,nt
CCCNC(=O)/C(C#N)=C1\N=C(NC(=O)c2ccco2)c2ccccc21,-6,?,16µM*,-11%,-6%,-6%
O=c1cc(N2CCN(c3ccc(F)cc3)CC2)[nH]c(=O)n1Cc1ccc(F)cc1,12,8.2µM*,9.2µM*,40%,-5%,-19%
COc1ccc2nc(NCc3ccccc3)[nH]c2c1,-102*,15µM*,?,-22%,?,?
CN(C)c1ccc2cc(S(=O)(=O)O)cc(O)c2c1,-22,-9%,?,?,15%,2%
Cc1ccc(C(=O)N2CCC(C(=O)c3ccc(F)cc3)CC2)cc1,-1,?,?,-2%,-2%,-1%
C=CCNC(=O)CSc1nc2sc3c(c2c(=O)n1CCC)CCC3,-8,15µM*,?,-1%,-18%,-15%

# High-throughput results: PubChem BioAssay, National Center for Advancing Translational Sciences (NCATS)
